Source: paper PMC10163288
A selection follows. The true hit rate is not given.

B1: il2ra_site2_2erj_sap_27_mot_HHH_b1_08185_000000063_0001_41_55_H_._HHH_b1_03158_0001_0000300009_0000001_0_0001_af2pred_0001_1_af2pred_swapped (protein)
chain: SSSDAQERAREVLEEVIELLRQGNHEEAKKLLEEAREILEELGDRAAVRLIEAALRLLESLSSSS
B2: il2ra_site2_2erj_sap_22_mot_c2bf78bdce995293a161f7082e24b401_0001_af2_000000082_0001_17_32_H_._HHH_b2_05133_0001_0000600016_0000001_0_0001 (protein)
chain: SSSSDEELHEIFELLSLLLEAIQKGDDELFKKLVEEVRQLIEEKGSPNLREILEWLERHFHSSSS
B3: il2ra_site2_3nfp_normal_mot_HHH_b1_04264_000000089_0001_1_18_H_._332cd829babfe32ea4315b179459513b_0001_1_0001_0000100003_0000001_0 (protein)
chain: SQEVFEVIHKLREEGDPELAISLFALLAELLLHPENEELREKLEELLEIIKKNPEEAREVARKLP
B4: il2ra_site2_2erj_normal_mot_HHH_b1_07741_000000192_0001_1_20_H_._9b1ece5d1ebc94355a99c96473898622_0001_1_af2_0001_0000300001_0000001_0 (protein)
chain: DQEEFLRRAARENPETFIRYAELLAKDAGNPELLKLVEELKEEVEKGEIPPEEAAELVVEVLEEL
B5: il2ra_site2_2erj_sap_23_mot_HHH_b1_06697_000000025_0001_41_54_H_._HHH_b2_03690_0001_0000400021_0000001_0_0001 (protein)
chain: SSSSDYEERVKELLEELRELLEEGDEEKFEELVFEVSQLIFENNDFELFAELTEIFEEFIRSSSS
B6: il2ra_site1_2b5i_normal_mot_HHH_b2_04910_000000118_0001_1_19_H_._HHH_b1_05884_0001_0000500029_0000001_0 (protein)
chain: SSSSSEETRELQELFREADELDRRGNEEEAEEVLREAIELARQAGSRSMLKMLESALKELGSSSS
B7: il2ra_site1_3nfp_normal_mot_HHH_b1_05523_000000027_0001_1_19_H_._HHH_b1_07881_af2_0001_0000100003_0000001_0_af2pred_0001_af2pred_1 (protein)
chain: SSSSTEVSRRVLELIEEALELAQNGNPEEAEEVLREALKLAEEAGNESTARFIRKALEQSSSSSS
B8: il2ra_site1_3nfp_sap_10_mot_cc4219192d8ccd35c40e7b68f9a57604_0001_af2_000000124_0001_16_32_H_._HHH_b2_07250_0001_0000100001_0000001_0_0001 (protein)
chain: SSSSSEIEEEVRELLEEAEQLLKEGDWEEAAKVVEEAMKLASQANDDELDQLIMEWVRKLSSSSS
B9: il2ra_site1_3nfp_sap_18_mot_HHH_b2_03549_000000219_0001_1_18_H_._HHH_b1_06169_0001_0000200013_0000001_0_0001 (protein)
chain: NDERVASKLVEEAARSAGVDEVEVSVSNGTLHVEVSGGDRAARRVEEAAKQIAEWLGVEVEVTFE
B10: il2ra_site1_3nfp_normal_mot_HHH_b1_01231_af2_000000170_0001_1_16_H_._HHH_b1_02076_0001_0000200037_0000001_0_af2pred_0001_af2pred_1_swapped (protein)
chain: SSSSSSREELELKERVLRLLARIRDPEEARRVLEEAEELAKELGDERLLEELEKLLKRLGSSSSS
B11: il2ra_site2_3nfp_sap_21_mot_HHH_b1_06577_af2_000000152_0001_20_36_H_._HHH_b2_07686_0001_0000600063_0000001_0_0001 (protein)
chain: SSSSDEDEERVEKLIEEIERLLEEGDRDEAARLLLEATELAARINNDELARKLLELFLKIQSSSS
B12: il2ra_site2_3nfp_normal_mot_HHH_b1_03851_000000147_0001_21_38_H_._HHH_b1_04525_0001_0000600036_0000001_0 (protein)
chain: SSSSDEERREARELFEELQELLEENDKHAVFEVLMELFELAARTGDEEAARLVLEIYAQLRSSSS
B13: il2ra_site2_2erj_sap_10_mot_HHH_b1_08207_af2_000000250_0001_43_57_H_._HHH_b2_03076_0001_0000100015_0000001_0_0001 (protein)
chain: SSSSDWLHRLYELANRITELASRGNPEEAREVLEELQELAEEANSDNAKWVAEALEKHLNSSSSS
B14: il2ra_site2_3nfp_sap_16_mot_HHH_b1_03316_000000041_0001_39_56_H_._702997820559c2f17efcc64b63c1c749_0001_1_0001_0000200016_0000001_0_0001_af2pred_0001_1_af2pred_ … (protein)
chain: DSEKELFKEALEEGDPALIDAVALAIALAERGKPPEEIEKSVERWLRAQGVPPEEIEEILELLRK
B15: il2ra_site2_3nfp_normal_mot_HHH_b2_01406_000000272_0001_41_55_H_._HHH_b2_00362_0001_0000600032_0000001_0 (protein)
chain: SSSSSDEEEEELEERLEKALEEGDKHLAAQLAAELSELLARLNDPETAVRLAVKVLEFVLSSSSS
B16: il2ra_site2_3nfp_sap_26_mot_HHH_b1_07277_000000260_0001_23_39_H_._HHH_eva_0486_af2_0001_0000400016_0000001_0_0001 (protein)
chain: SAELARRIVELVRRGDPVAEALFALLADVAYKGDPELERLLEEALEALERGNPEEAEEIVRKALK
B17: il2ra_site1_2b5i_sap_17_mot_143f78fc0439b137266e145e81963a82_0001_1_af2_000000250_0001_37_51_H_._2548690152cc24afdf538b66510d0e06_0001_0001_0000200012_0000001_0 … (protein)
chain: SSSSDEKYDEVERLFKKALELRRAGKKEEAKEVLEEALKIAEEAKDEKLVEELKRFLELLSSSSS
B18: il2ra_site2_2erj_normal_mot_HHH_b1_00210_af2_000000043_0001_43_57_H_._HHH_b1_00702_0001_0000100006_0000001_0 (protein)
chain: SSSSDREEVEELLKELEEAYEEGDEEKFEELASRASVLIFQIGDFELWSELAELFAKLNKSSSSS
B19: il2ra_site1_2b5i_normal_mot_HHH_b1_08745_af2_000000166_0001_39_57_H_._HHH_b1_02799_0001_0000100008_0000001_0_af2pred_dldesign_0_af2pred (protein)
chain: SSSSSPEGKEVLRLLEEAEAALKAGDEAGARALLEKALEIAKKAKSNLFVKFVEAALKALESSSS

target: il2ra, P01589; test: yeast display titration
Sequence (P01589 whole entry): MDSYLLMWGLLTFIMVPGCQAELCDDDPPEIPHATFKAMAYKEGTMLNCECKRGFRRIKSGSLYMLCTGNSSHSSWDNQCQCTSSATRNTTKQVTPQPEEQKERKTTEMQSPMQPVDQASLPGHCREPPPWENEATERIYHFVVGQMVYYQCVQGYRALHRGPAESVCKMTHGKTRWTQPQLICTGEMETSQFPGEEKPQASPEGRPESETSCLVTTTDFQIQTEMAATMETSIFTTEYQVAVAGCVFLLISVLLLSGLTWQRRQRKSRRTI

Apparent Kd, inactive:
B1 no binding seen
B2 no binding seen
B3 no binding seen
B4 no binding seen
B5 no binding seen
B6 no binding seen
B7 no binding seen
B8 no binding seen
B9 no binding seen
B10 no binding seen
B11 no binding seen
B12 no binding seen
B13 no binding seen
B14 no binding seen
B15 no binding seen
B16 no binding seen
B17 no binding seen
B18 no binding seen
B19 no binding seen
